# Results: PubChem BioAssay (NCATS)
# Where “and” joins values, the source holds several entries; their conditions need not be identical. Identical values can stand only once. Inconclusive results are not listed. A call without a number means that no potency is given here. A number with no mark means an inactive call. Calls of active or inactive are those of the source. The call rests on the fitted dose curve; in most records, active means well fitted curve in the direction sought with a large enough effect; inconclusive means small, poorly fitted or top-dose-only effect, or another doubt; inactive means no such curve, though single readings can be large; an effect the other way counts as inactive or inconclusive.
# Tests used:
# TAB113 = experiment: qHTS profiling for inhibitors of Plasmodium falciparum proliferation (AID 504749); further: nearly all actives have a fitted effect of over 60% in size; conditions: P. falciparum in erythrocytes, SYBR Green DNA, 72 h; series mostly up to 28.7 µM
# Method in brief: (§1)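 Fluorescence of SYBR Green-bound parasite DNA, read at 485/535 nm, served as the growth measure. Infected erythrocytes were cultured with compound 72 h; artemisinin (0.29 uM) and DMSO wells defined the normalization range.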
# TAB165 = experiment: as above; conditions: P. falciparum in erythrocytes, SYBR Green DNA, 72 h; series mostly up to 28.7 µM
# Method in brief: as §1
# CRL-7250 = normal cell line; experiment: Cytotoxic Profiling of Annotated Libraries Using Quantitative High-Throughput Screening (AID 1296008); conditions: Five cell lines viability, CellTiter-Glo ATP luminescence, 48-72 h; max response: stronger effect = lower value; further: nearly all actives have a fitted effect of over 60% in size
# Method in brief: (§2)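 Compounds were pin-transferred onto cells and incubated 48 or 72 hr at 37 degree Celsius, 95% humidity. CellTiter-Glo was added, plates sat 10 min at room temperature, then ATP-coupled luminescence was imaged as the viability read-out.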
# HEK293 = experiment: as above; conditions: Five cell lines viability, CellTiter-Glo ATP luminescence, 48-72 h; max response: stronger effect = lower value
# Method in brief: as §2
# HaCat [1] = experiment: as above; conditions: Five cell lines viability, CellTiter-Glo ATP luminescence, 48-72 h; max response: stronger effect = lower value
# Method in brief: as §2
# NIH3T3 [2] = experiment: as above; conditions: Five cell lines viability, CellTiter-Glo ATP luminescence, 48-72 h; max response: stronger effect = lower value
# Method in brief: as §2
# HACAT [3] = experiment: qHTS assay to identify novel small-molecules to repurpose for Merkel cell carcinoma treatment (AID 1296009); conditions: MCC and control cell lines, CellTiter-Glo viability, 72 h; at 44.8 µM (top of the series) unless noted; further: nearly all actives have a fitted effect of over 60% in size
# Method in brief: (§3)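 Luminescence from CellTiter-Glo, read 10 min after addition at room temperature, reported viability following a 72 hr, 37 degree celsius treatment with NPC or MIPE compounds in titration; values normalized to plate controls.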
# HEK293T = experiment: as above; conditions: MCC and control cell lines, CellTiter-Glo viability, 72 h; at 44.8 µM (top of the series) unless noted
# Method in brief: as §3
# MCC-13 = experiment: as above; conditions: MCC and control cell lines, CellTiter-Glo viability, 72 h; series mostly up to 46 µM
# Method in brief: as §3
# MCC-26 = experiment: as above; conditions: MCC and control cell lines, CellTiter-Glo viability, 72 h; series mostly up to 46 µM
# Method in brief: as §3
# MKL-1 = experiment: as above; conditions: MCC and control cell lines, CellTiter-Glo viability, 72 h; series mostly up to 46 µM
# Method in brief: as §3
# MKL-2 = experiment: as above; conditions: MCC and control cell lines, CellTiter-Glo viability, 72 h; series mostly up to 46 µM
# Method in brief: as §3
# UISO = experiment: as above; conditions: MCC and control cell lines, CellTiter-Glo viability, 72 h; series mostly up to 46 µM
# Method in brief: as §3
# WaGa = experiment: as above; conditions: MCC and control cell lines, CellTiter-Glo viability, 72 h; series mostly up to 46 µM
# Method in brief: as §3
# C33A = experiment: Primary qHTS to identify gynecologic anti-cancer compounds using libraries of approved drugs and bioactive compounds (AID 1345084); conditions: Gynecologic cancer cell panel viability, ATPlite luminescence, 48 h; series mostly up to 57.5 µM; further: nearly all actives have a fitted effect of over 55% in size
# Method in brief: (§4)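 48 h compound exposure at 37 C, 5% CO2; five-point qHTS. ATPlite luminescence readout of cell ATP.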
# CAOV3 = experiment: as above; conditions: Gynecologic cancer cell panel viability, ATPlite luminescence, 48 h; series mostly up to 57.5 µM
# Method in brief: as §4
# NIH3T3 [4] = experiment: qHTS assay to identify novel small-molecules to repurpose for Merkel cell carcinoma treatment (AID 1296009); conditions: MCC and control cell lines, CellTiter-Glo viability, 72 h; at 44.8 µM (top of the series) unless noted; further: nearly all actives have a fitted effect of over 60% in size
# Method in brief: as §3
# TAB109 = experiment: qHTS profiling for inhibitors of Plasmodium falciparum proliferation (AID 504749); further: nearly all actives have a fitted effect of over 60% in size; conditions: P. falciparum in erythrocytes, SYBR Green DNA, 72 h; series mostly up to 28.7 µM
# Method in brief: as §1
# W2 = experiment: as above; conditions: P. falciparum in erythrocytes, SYBR Green DNA, 72 h; series mostly up to 28.7 µM
# Method in brief: as §1
# KB-3-1 = experiment: Cytotoxic Profiling of Annotated Libraries Using Quantitative High-Throughput Screening (AID 1296008); conditions: Five cell lines viability, CellTiter-Glo ATP luminescence, 48-72 h; max response: stronger effect = lower value; further: nearly all actives have a fitted effect of over 60% in size
# Method in brief: as §2
# Potency means the concentration at half of the fitted maximal effect.
smiles,measurement,setting,value
CN(C)CCN(Cc1ccccc1)c1ccccn1,Potency,TAB113,inactive
same,Potency,TAB165,inactive
same,outcome,CRL-7250,inactive
same,outcome,HEK293,inactive
same,outcome,HaCat [1],inactive
same,max response,NIH3T3 [2],0.397%
same,outcome,HACAT [3],inactive
same,outcome,HEK293T,inactive
same,Potency,MCC-13,inactive
same,Potency,MCC-26,inactive
same,Potency,MKL-1,inactive
same,Potency,MKL-2,inactive
same,Potency,UISO,inactive
same,Potency,WaGa,inactive
same,Potency,C33A,inactive
same,Potency,CAOV3,inactive
CN1[C@@H]2CC[C@H]1CC(OC(=O)C(O)c1ccccc1)C2 (stereo not given in full),max response,CRL-7250,1.28%
same,max response,HEK293,-8.16%
same,outcome,HaCat [1],inactive
same,outcome,NIH3T3 [2],inactive
same,outcome,HACAT [3],inactive
same,Potency,MCC-13,inactive
same,Potency,MCC-26,inactive
same,Potency,MKL-1,inactive
same,Potency,MKL-2,inactive
same,outcome,NIH3T3 [4],inactive
same,Potency,UISO,inactive
same,Potency,WaGa,inactive
same,Potency,C33A,inactive
same,Potency,CAOV3,inactive
O=c1[nH]c(=O)c2[nH]c(=O)[nH]c2[nH]1,Potency,TAB109,inactive
same,Potency,TAB165,inactive
same,Potency,W2,inactive
same,max response,CRL-7250,-3.74%
same,max response,HEK293,-1.57%
same,max response,HaCat [1],1.96%
same,outcome,NIH3T3 [2],inactive
same,"activity change, negative = cytotoxicity",MCC-13,-1.19% [at 9.22 µM]
same,"activity change, negative = cytotoxicity",MCC-26,-17% [at 9.22 µM]
same,"activity change, negative = cytotoxicity",MKL-1,-12.1% [at 9.22 µM]
same,"activity change, negative = cytotoxicity",MKL-2,7.3% [at 9.22 µM]
same,outcome,NIH3T3 [4],inactive [at 9.27 µM]
same,"activity change, negative = cytotoxicity",UISO,-5.4% [at 9.22 µM]
same,"activity change, negative = cytotoxicity",WaGa,-8.78% [at 9.22 µM]
same,"activity change, negative = cytotoxicity",C33A,-3.59% [at 11.6 µM]
same,"activity change, negative = cytotoxicity",CAOV3,6.78% [at 11.6 µM]
Cc1cc(N)c2ccccc2[n+]1CCCCCCCCCC[n+]1c(C)cc(N)c2ccccc21,Potency,TAB109,4.47 µM (active)
same,Potency,TAB113,0.126 µM (active)
same,Potency,TAB165,0.1 µM (active)
same,Potency,W2,0.102 µM (active)
same,Potency,CRL-7250,14.6 µM (active)
same,Potency,HEK293,1.3 µM (active)
same,max response,HaCat [1],-1.45%
same,max response,NIH3T3 [2],-20.7%
same,Potency,C33A,inactive
same,Potency,CAOV3,14.1 µM (active)
Nc1nc2c(ncn2CCC(CO)CO)c(=O)[nH]1,Potency,TAB109,inactive
same,Potency,TAB113,inactive
same,Potency,TAB165,inactive
same,Potency,W2,inactive
same,max response,CRL-7250,-22.4% and -4.66%
same,max response,HEK293,-4.76% and -4.47%
same,outcome,HaCat [1],inactive
same,max response,NIH3T3 [2],1.75%
same,outcome,NIH3T3 [2],inactive
same,outcome,HACAT [3],inactive
same,Potency,MCC-13,inactive
same,Potency,MCC-26,inactive
same,Potency,MKL-1,inactive
same,Potency,MKL-2,inactive
same,outcome,NIH3T3 [4],inactive
same,Potency,UISO,inactive
same,Potency,WaGa,inactive
same,Potency,C33A,inactive
same,Potency,CAOV3,inactive
CCCn1cnc2c1c(=O)n(CCCCC(C)=O)c(=O)n2C,Potency,TAB109,inactive
same,Potency,TAB113,inactive
same,Potency,TAB165,inactive
same,Potency,W2,15.1 µM (active)
same,max response,CRL-7250,-5.12%
same,max response,HEK293,-11.1%
same,max response,HaCat [1],-0.92%
same,max response,KB-3-1,4.64%
same,max response,NIH3T3 [2],-3.42%
same,Potency,MCC-13,inactive
same,Potency,MCC-26,inactive
same,Potency,MKL-1,inactive
same,Potency,MKL-2,inactive
same,Potency,UISO,inactive
same,Potency,WaGa,inactive
same,Potency,C33A,inactive
same,Potency,CAOV3,inactive
Nc1ncnc2c1ncn2[C@@H]1O[C@H](CO)[C@@H](O)[C@H]1O,Potency,TAB109,inactive
same,Potency,TAB113,inactive
same,Potency,TAB165,inactive
same,Potency,W2,inactive
same,outcome,CRL-7250,inactive
same,max response,HEK293,1.55%
same,outcome,HaCat [1],inactive
same,max response,KB-3-1,15.4%
same,outcome,HACAT [3],inactive
same,Potency,MCC-13,inactive
same,Potency,MCC-26,inactive
same,Potency,MKL-1,inactive
same,Potency,UISO,inactive
same,Potency,C33A,inactive
same,Potency,CAOV3,inactive
COc1ccc2c(c1)C(=O)N(CCc1ccc(S(=O)(=O)NC(=O)NC3CCCCC3)cc1)C(=O)C2(C)C,Potency,TAB109,inactive
same,Potency,TAB113,inactive
same,Potency,TAB165,inactive
same,Potency,W2,inactive
same,max response,CRL-7250,2.02% and -12.3%
same,max response,HEK293,-11%
same,max response,HaCat [1],4.11%
same,max response,KB-3-1,7.8% and -5.8%
same,max response,NIH3T3 [2],-19.1% and -11.5%
same,Potency,MCC-13,inactive
same,Potency,MCC-26,inactive
same,Potency,MKL-1,inactive
same,Potency,MKL-2,inactive
same,Potency,UISO,inactive
same,Potency,WaGa,inactive
same,Potency,C33A,inactive
same,Potency,CAOV3,inactive
CC1(C)[C@@H]2CC[C@@]1(C)C(=O)C2,Potency,TAB109,inactive
same,Potency,TAB113,inactive
same,Potency,TAB165,inactive
same,Potency,W2,inactive
same,outcome,CRL-7250,inactive
same,outcome,HEK293,inactive
same,outcome,HaCat [1],inactive
same,max response,NIH3T3 [2],-6.56%
same,outcome,HACAT [3],inactive
same,outcome,HEK293T,inactive
same,Potency,MCC-13,inactive
same,Potency,MCC-26,inactive
same,Potency,MKL-1,inactive
same,Potency,MKL-2,inactive
same,Potency,UISO,inactive
same,Potency,WaGa,inactive
same,Potency,C33A,inactive
same,Potency,CAOV3,inactive
CC/C=C(\C(=O)N[C@@H]1C(=O)N2C(C(=O)OCOC(=O)C(C)(C)C)=C(COC(N)=O)CS[C@H]12)c1csc(N)n1,max response,CRL-7250,-3.67%
same,max response,HEK293,1.21%
same,max response,HaCat [1],-0.519% and -7.83%
same,max response,KB-3-1,-16.1% and -3.61%
same,max response,NIH3T3 [2],-1.08%
same,Potency,MCC-13,inactive
same,Potency,MCC-26,inactive
same,Potency,MKL-1,inactive
same,Potency,MKL-2,inactive
same,Potency,UISO,inactive
same,Potency,C33A,inactive
CN(C)CCCN1c2ccccc2CCc2ccccc21,max response,CRL-7250,0.991%
same,Potency,HEK293,13.3 µM (active)
same,max response,HaCat [1],-28.4%
same,max response,KB-3-1,-10.8%
same,max response,NIH3T3 [2],-1.95%
same,Potency,MCC-13,inactive
same,Potency,MCC-26,inactive
same,Potency,MKL-1,inactive
same,Potency,WaGa,23.7 µM (active)
same,Potency,C33A,inactive
same,Potency,CAOV3,inactive
CCCCCCCCCCCCCCCC(=O)NCCO,Potency,TAB109,inactive
same,Potency,TAB113,inactive
same,Potency,TAB165,inactive
same,Potency,W2,inactive
same,outcome,CRL-7250,inactive
same,outcome,HEK293,inactive
same,max response,HaCat [1],-5.78%
same,max response,NIH3T3 [2],2.39%
same,outcome,HEK293T,inactive
same,Potency,MCC-13,inactive
same,Potency,MCC-26,inactive
same,Potency,MKL-1,inactive
same,Potency,MKL-2,inactive
same,Potency,UISO,inactive
same,Potency,WaGa,inactive
same,Potency,C33A,inactive
